About 8,800 targets were measured; listed, in parts, are those with a hit and a random draw of the rest. About 0.5% of all pairs of compound and target were hits. A number with no mark means an inactive call.
Assays:
Test in all cases: log2 fold change, soluble protein after heating vs DMSO (PISA); higher = thermal stabilisation; K562 lysate, 10 uM; active = over 0.2 and 3.5 SD of the protein, either way, in both replicates (recomputed)
erlotinib = compound: C#Cc1cccc(Nc2ncnc3cc(OCCOC)c(OCCOC)cc23)c1 [erlotinib]
How it was run: (§1)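 Log-two fold change in thermal stability relative to solvent controls is reported from duplicates. For each sample, crude K562 extract from dounce-homogenised pellets in PBS pH 7.4 with 1 mM MgCl2, at 1 mg/mL protein, was treated with 10 μM compound for 30 min. Aliquots heated for 3 min across 48°C-58°C were pooled, brought to 0.5% NP-40 at 4°C and cleared at 21,000xg for 90 min. The supernatant was quantified by TMTpro 16plex LC-MS/MS with channel sums equalised.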

[1] = compound: C/C(=N\NC(=O)C1=CC(=CC=C1)S(=O)(=O)N2CCOCC2)/C3=C(C=CC(=C3)Cl)O
How it was run: as §1

[2] = compound: C1=CC(=CC=C1C2=NC3=C(N2)C=C(C=C3)C(=O)N)OC4=CC=C(C=C4)Cl
How it was run: as §1

[3] = compound: C1=CC2=C(C=CC(=C2)/C=C\3/C(=O)NC(=NCC4=CC=CS4)S3)N=C1
How it was run: as §1

[4] = compound: C1=CC2=NC=CN=C2C=C1/C=C/3\C(=O)NC(=O)S3
How it was run: as §1

[5] = compound: C1=CC=C(C=C1)C2=NC(=C(N2)C3=CC=NC=C3)C4=CC(=C(C=C4)Cl)O
How it was run: as §1

[6] = compound: C1=CC=C2C(=C1)C3=NNC4=CC=CC(=C43)C2=O
How it was run: as §1

[7] = compound: C1CCN(C1)C(=O)NC2=CC=CC(=C2)NC3=NC=C(C(=N3)NCCC4=CN=CN4)Br
How it was run: as §1

[8] = compound: C1CN(CCC1(CC2=CC=C(C=C2)Cl)N)C3=NC=NC4=C3C=CN4
How it was run: as §1

IRAK-1-4 Inhibitor I = compound: C1COCCN1CCN2C3=CC=CC=C3N=C2NC(=O)C4=CC(=CC=C4)[N+](=O)[O-] [IRAK-1-4 Inhibitor I]
How it was run: as §1

Chain of UniProt Q9NTK5 (Q9NTK5 whole entry, looked up): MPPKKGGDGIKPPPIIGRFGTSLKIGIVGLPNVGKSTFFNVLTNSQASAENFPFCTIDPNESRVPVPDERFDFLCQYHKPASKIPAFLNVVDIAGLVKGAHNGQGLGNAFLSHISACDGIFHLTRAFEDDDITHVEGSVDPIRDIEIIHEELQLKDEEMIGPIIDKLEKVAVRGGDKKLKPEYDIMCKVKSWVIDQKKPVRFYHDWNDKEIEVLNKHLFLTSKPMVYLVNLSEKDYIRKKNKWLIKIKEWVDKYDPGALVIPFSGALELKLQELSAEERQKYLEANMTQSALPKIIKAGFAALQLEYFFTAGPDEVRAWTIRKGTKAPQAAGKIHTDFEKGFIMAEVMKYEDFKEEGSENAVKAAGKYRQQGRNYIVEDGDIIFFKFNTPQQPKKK
Chain of UniProt Q5VZE5 (Q5VZE5 whole entry, looked up): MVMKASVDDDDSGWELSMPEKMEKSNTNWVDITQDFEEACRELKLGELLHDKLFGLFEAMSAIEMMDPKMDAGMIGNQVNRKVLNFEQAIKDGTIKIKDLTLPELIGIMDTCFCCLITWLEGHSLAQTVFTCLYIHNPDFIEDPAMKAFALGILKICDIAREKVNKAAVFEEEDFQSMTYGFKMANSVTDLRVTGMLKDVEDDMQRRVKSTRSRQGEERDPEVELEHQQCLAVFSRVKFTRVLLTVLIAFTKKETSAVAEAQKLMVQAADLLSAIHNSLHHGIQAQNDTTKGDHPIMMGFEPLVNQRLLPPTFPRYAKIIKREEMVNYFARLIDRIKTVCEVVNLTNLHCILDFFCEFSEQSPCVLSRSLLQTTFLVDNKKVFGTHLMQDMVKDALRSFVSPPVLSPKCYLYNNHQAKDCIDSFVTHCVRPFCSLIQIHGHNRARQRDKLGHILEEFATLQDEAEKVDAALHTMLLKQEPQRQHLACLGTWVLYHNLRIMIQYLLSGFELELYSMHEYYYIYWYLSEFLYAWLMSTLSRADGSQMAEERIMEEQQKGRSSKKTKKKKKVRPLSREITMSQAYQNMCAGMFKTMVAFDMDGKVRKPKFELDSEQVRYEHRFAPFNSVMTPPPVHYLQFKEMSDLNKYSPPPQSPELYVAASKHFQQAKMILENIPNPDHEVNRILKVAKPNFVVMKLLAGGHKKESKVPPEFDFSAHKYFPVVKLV
Chain of UniProt O00159 (O00159 whole entry, looked up): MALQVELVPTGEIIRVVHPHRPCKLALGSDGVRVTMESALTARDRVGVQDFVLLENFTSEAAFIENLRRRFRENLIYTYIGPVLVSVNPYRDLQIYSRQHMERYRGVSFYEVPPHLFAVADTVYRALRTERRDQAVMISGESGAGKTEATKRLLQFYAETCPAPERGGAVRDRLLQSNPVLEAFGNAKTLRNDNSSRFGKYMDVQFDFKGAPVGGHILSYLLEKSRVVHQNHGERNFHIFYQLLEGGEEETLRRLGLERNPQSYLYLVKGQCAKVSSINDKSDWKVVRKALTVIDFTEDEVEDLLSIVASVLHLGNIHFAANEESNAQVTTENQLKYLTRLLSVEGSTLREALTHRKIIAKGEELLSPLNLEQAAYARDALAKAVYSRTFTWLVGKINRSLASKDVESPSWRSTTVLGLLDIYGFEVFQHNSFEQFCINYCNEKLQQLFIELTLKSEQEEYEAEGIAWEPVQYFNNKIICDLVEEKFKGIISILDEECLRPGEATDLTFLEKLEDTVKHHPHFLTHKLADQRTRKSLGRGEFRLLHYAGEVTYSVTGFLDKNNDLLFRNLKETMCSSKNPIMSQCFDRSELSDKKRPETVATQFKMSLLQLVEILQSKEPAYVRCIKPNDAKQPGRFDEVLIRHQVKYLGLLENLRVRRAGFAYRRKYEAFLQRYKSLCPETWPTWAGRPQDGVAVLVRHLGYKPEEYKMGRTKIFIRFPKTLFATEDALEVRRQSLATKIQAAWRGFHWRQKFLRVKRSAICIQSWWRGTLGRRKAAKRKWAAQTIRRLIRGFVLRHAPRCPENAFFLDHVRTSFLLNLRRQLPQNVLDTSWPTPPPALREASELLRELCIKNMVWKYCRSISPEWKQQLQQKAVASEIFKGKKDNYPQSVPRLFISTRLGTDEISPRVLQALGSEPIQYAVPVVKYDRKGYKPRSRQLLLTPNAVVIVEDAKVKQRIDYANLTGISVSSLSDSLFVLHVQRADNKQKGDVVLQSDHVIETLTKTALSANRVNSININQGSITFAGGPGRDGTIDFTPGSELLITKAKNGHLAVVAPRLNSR
Chain of UniProt Q8NC60 (Q8NC60 whole entry, looked up): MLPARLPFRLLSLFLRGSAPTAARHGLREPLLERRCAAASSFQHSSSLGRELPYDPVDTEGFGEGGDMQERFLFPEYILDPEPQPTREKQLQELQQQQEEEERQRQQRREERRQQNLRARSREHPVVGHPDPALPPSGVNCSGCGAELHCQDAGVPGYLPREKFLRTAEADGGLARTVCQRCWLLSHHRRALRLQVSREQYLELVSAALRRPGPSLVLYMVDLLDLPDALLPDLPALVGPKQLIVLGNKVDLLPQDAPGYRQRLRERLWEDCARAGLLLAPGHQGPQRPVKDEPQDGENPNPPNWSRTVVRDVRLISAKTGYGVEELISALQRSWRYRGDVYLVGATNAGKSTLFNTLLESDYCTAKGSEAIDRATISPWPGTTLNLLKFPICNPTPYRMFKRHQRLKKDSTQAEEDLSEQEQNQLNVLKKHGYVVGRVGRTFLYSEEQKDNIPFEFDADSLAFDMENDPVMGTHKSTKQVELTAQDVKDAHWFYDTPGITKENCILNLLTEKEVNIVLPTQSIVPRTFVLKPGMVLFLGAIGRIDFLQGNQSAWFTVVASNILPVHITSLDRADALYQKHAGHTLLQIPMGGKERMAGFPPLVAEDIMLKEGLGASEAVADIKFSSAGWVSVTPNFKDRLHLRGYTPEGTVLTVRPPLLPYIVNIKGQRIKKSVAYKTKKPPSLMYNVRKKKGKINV
Chain of UniProt Q9HBL8 (Q9HBL8 whole entry, looked up): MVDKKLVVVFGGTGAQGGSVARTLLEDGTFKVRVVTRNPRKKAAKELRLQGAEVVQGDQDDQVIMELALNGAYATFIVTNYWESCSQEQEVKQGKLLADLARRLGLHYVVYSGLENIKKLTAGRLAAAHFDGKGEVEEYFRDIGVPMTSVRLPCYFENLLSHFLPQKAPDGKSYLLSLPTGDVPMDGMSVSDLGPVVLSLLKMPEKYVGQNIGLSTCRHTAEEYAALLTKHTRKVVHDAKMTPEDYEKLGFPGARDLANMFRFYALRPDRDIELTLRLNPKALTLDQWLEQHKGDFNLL
Chain of UniProt Q9H857 (Q9H857 whole entry, looked up): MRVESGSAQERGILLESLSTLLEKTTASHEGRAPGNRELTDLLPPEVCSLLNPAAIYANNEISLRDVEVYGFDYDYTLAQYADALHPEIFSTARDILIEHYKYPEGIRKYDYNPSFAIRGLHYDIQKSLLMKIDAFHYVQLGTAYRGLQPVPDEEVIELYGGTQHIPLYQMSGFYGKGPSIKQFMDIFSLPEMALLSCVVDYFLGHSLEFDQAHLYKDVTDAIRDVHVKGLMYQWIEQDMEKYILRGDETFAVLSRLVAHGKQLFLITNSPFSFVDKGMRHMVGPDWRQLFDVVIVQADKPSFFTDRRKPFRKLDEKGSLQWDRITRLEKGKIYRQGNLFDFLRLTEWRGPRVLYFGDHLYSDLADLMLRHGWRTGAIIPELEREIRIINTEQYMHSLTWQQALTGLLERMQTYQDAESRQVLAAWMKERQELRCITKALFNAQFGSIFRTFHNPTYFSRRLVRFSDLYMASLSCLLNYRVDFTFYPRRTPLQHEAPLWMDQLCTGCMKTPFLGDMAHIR
Chain of UniProt Q9Y639 (Q9Y639 whole entry, looked up): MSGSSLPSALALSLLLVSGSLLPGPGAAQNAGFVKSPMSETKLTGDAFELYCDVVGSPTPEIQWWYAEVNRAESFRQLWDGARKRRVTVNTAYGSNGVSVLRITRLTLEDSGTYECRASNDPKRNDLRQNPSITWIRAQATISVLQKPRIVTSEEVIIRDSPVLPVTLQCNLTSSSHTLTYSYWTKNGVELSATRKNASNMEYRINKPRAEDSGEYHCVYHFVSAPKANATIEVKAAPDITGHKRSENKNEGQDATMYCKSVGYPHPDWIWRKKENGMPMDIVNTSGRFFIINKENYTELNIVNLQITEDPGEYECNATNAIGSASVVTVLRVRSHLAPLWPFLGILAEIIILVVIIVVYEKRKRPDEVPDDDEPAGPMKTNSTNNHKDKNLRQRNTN
Chain of UniProt Q13330 (Q13330 whole entry, looked up): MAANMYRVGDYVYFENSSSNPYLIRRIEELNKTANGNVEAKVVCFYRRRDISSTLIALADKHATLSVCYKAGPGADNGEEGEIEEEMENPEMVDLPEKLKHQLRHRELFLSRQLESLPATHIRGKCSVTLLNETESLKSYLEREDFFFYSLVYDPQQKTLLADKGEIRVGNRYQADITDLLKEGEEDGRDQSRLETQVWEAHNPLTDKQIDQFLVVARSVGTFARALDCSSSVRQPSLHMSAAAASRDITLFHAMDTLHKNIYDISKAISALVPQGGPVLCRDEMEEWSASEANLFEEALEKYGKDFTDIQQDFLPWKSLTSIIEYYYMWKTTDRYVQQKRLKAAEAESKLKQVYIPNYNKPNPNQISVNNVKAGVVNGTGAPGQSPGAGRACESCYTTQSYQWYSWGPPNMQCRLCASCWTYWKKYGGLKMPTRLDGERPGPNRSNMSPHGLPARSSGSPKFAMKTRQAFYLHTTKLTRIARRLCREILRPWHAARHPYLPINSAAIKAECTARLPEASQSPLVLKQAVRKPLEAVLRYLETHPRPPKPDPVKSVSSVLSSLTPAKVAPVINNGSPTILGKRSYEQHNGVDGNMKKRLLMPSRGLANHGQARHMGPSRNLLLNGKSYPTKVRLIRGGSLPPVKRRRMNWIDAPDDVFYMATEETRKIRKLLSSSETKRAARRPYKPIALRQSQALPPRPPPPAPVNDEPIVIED

Target | log2 fold change (erlotinib) | log2 fold change [1] | log2 fold change [2] | log2 fold change [3] | log2 fold change [4] | log2 fold change [5] | log2 fold change [6] | log2 fold change [7] | log2 fold change [8] | log2 fold change (IRAK-1-4 Inhibitor I)
OTUD7B (UniProt Q6GQQ9) | 0.028 | -0.06 | 0.075 | -0.026 | -0.017 | -0.006 | -0.076 | -0.002 | 0.032 | -0.039
NT5DC2 isoform 2 (UniProt Q9H857) | 0.027 | 0.008 | 0.068 | 0.03 | 0.505 (active) | -0.059 | 0.04 | -0.015 | 0.036 | 0.002
MTA1 (UniProt Q13330) | 0.006 | 0 | 0.013 | 0.017 | -0.036 | 0 | -0.035 | 0.002 | -0.008 | 0.015
NBEAL2 (UniProt Q6ZNJ1) | 0.032 | 0.011 | -0.031 | 0.038 | 0.017 | -0.004 | -0.032 | -0.012 | 0.024 | -0.01
NAA35 (UniProt Q5VZE5) | 0.017 | 0.054 | -0.023 | 0.115 | 0.021 | 0.01 | -0.002 | -0.026 | -0.025 | 0.013
NPTN (UniProt Q9Y639) | -0.047 | -0.02 | -0.056 | -0.421 (active) | 0.008 | 0.048 | 0.17 | -0.003 | 0.007 | 0.064
NOA1 (UniProt Q8NC60) | 0.001 | 0.003 | -0.007 | -0.051 | -0.024 | 0.033 | -0.088 | 0.07 | -0.046 | -0.032
PBK (UniProt Q96KB5) | 0.012 | 0.026 | -0.044 | 0.014 | -0.014 | 0.008 | -0.001 | -0.007 | -0.011 | -0.007
NUP93 (UniProt Q8N1F7) | 0.025 | 0.058 | -0.042 | 0.021 | 0.032 | -0.022 | -0.049 | 0.002 | 0.015 | -0.022
NMRAL1 (UniProt Q9HBL8) | 0.008 | 0.012 | -0.111 | -0.011 | -0.037 | -0.054 | 0.141 | 0.024 | 0.001 | -0.02
NFAT5 isoform 5 (UniProt O94916) | -0.06 | -0.012 | 0.016 | -0.036 | 0.049 | -0.008 | -0.012 | -0.006 | 0.02 | 0.047
NDUFS1 isoform 2 (UniProt P28331) | -0.006 | 0.033 | -0.045 | 0.025 | 0.027 | -0.033 | -0.027 | -0.052 | 0.006 | 0.006
ORC5 (UniProt O43913) | 0.014 | 0.021 | -0.017 | 0.003 | 0.045 | 0.029 | -0.016 | -0.085 | -0.061 | -0.068
OLA1 (UniProt Q9NTK5) | 0.038 | 0.031 | 0.029 | -0.02 | 0.02 | 0.007 | -0.048 | 0.022 | 0.02 | -0.02
MYO1C (UniProt O00159) | -0.002 | -0.005 | 0.003 | 0.017 | 0.006 | 0.047 | -0.003 | -0.021 | -0.032 | -0.055
